Measurements: PubChem BioAssay (EPA / NIEHS)
Inconclusive results are not listed. A structure can be active in one record and inactive in another. Activity calls are given as the source filed them. The calls were made as follows, unless noted: active = hit-call score of the fitted dose curve at least 0.9, where 1 is the maximum; inactive = score below 0.9.

Tests used:
[1] = target: Oxysterols receptor LXR-beta (Homo sapiens) (UniProt P55055); assay: ATG_LXRb_TRANS: Attagene TRANS-FACTORIAL HepG2 Assay for human Liver X Receptor beta (LXRb) (AID 2282981; active = hit-call score of the fitted dose curve at least 0.9, where 1 is the maximum); conditions: HepG2 Attagene TRANS GAL4-LXRb reporter, mRNA
Chain of Oxysterols receptor LXR-beta (Homo sapiens) (P55055 whole entry, looked up, the tested form may be a part): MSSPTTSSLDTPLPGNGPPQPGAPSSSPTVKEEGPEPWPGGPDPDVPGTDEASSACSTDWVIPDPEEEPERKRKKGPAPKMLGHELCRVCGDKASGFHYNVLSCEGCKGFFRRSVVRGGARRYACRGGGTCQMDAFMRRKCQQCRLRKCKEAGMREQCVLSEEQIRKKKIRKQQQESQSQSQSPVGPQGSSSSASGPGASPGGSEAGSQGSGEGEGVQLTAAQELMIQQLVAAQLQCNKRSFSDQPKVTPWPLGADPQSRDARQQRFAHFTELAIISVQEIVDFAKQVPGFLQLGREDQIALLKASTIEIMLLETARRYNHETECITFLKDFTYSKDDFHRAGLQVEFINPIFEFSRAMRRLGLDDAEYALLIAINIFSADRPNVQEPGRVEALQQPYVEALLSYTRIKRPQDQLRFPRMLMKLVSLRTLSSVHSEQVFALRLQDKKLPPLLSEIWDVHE
Method in brief: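 Multiplexed reporter assay, HepG2, 24 h dosing. Fluorescence of labelled RT-PCR products after capillary electrophoresis gives transcript level; positive fitting direction relative to DMSO.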

[2] = target: Hepatocyte nuclear factor 4-alpha (Homo sapiens) (UniProt P41235); assay: ATG_HNF4a_TRANS: Attagene TRANS-FACTORIAL HepG2 Assay for human Hepatocyte Nuclear Factor 4 alpha (HNF4a) (AID 2282982; active = hit-call score of the fitted dose curve at least 0.9, where 1 is the maximum); conditions: HepG2 HNF4a transactivation reporter, mRNA readout
Chain of Hepatocyte nuclear factor 4-alpha (Homo sapiens) (P41235 whole entry, looked up, the tested form may be a part): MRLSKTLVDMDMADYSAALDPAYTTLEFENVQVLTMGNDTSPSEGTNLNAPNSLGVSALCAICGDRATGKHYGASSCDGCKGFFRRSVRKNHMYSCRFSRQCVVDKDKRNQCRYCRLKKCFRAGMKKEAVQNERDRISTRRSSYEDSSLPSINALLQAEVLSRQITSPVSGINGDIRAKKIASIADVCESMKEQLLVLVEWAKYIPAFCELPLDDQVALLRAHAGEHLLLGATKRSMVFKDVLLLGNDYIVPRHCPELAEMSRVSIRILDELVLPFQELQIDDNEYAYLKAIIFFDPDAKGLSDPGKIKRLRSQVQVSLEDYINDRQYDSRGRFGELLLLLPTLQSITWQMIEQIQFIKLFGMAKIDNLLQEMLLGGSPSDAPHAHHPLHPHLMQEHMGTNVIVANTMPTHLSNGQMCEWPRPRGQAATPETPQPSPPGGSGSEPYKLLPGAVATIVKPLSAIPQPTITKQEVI
Method in brief: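 Endpoint reflects transcriptional activation of a GAL4-UAS reporter by an HNF4a-GAL4 chimera in transfected HepG2 cells, 24 h post-dosing. Fluorescence from RT-PCR products separated by capillary electrophoresis; DMSO baseline.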

[3] = ATG_M_06_TRANS: Attagene TRANS-FACTORIAL HepG2 Assay for M06 Transcription Factor (Internal Marker) (AID 2282983; active = hit-call score of the fitted dose curve at least 0.9, where 1 is the maximum); conditions: HepG2 Attagene TRANS M06 internal marker reporter
Method in brief: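 Human liver HepG2 cells bearing transiently transfected chimeric NR-GAL4 reporter units were treated with chemicals for 24 h. Total RNA was reverse-transcribed, reporter sequences amplified and labelled, then quantified by capillary electrophoresis. Activity was fitted upward relative to DMSO.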

[4] = ATG_M_32_TRANS: Attagene TRANS-FACTORIAL HepG2 Assay for M32 Transcription Factor (Internal Marker) (AID 2282984; active = hit-call score of the fitted dose curve at least 0.9, where 1 is the maximum;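 also: transcript level of a background control reporter unit measured by RT-PCR and capillary electrophoresis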); conditions: HepG2 Attagene TRANS M32 internal marker reporter
Method in brief: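 Internal-marker readout from a multiplexed transcription reporter panel. HepG2 cells were transfected with GAL4-UAS reporter units, treated 24 hours, and reporter transcript levels determined by fluorescence after RT-PCR and capillary separation.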

[5] = target: Transcriptional activator Myb (Homo sapiens) (UniProt P10242); assay: ATG_Myb_CIS: Attagene CIS-FACTORIAL HepG2 Assay for human Myeloblastosis (Myb) Proto-Oncogene Transcription Factor (AID 2282986); conditions: HepG2 Attagene CIS-FACTORIAL Myb reporter transcription; actives raise or lower the signal
Chain of Transcriptional activator Myb (Homo sapiens) (P10242 whole entry, looked up): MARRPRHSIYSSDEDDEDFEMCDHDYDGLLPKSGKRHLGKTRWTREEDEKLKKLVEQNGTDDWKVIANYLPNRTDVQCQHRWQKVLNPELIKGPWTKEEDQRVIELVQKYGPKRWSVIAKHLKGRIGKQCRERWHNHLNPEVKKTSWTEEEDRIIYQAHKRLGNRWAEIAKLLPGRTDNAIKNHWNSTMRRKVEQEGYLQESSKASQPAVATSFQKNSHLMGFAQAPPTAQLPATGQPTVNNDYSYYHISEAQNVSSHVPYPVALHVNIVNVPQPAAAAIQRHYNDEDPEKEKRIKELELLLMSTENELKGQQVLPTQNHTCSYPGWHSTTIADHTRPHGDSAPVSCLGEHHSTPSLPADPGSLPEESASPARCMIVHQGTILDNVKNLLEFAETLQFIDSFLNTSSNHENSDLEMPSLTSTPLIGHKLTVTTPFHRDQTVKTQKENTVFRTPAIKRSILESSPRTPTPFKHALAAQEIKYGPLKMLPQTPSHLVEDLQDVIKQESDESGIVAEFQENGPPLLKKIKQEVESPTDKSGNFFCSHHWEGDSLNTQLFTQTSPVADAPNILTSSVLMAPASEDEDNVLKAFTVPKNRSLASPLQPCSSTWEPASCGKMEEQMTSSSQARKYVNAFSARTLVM
Method in brief: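 Transiently transfected HepG2 cells, treated 24 h. Reporter mRNA quantified by RT-PCR/capillary electrophoresis; bidirectional fit relative to DMSO.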

[6] = target: Nuclear respiratory factor 1 (Homo sapiens) (UniProt Q16656); assay: ATG_NRF1_CIS: Attagene CIS-FACTORIAL HepG2 Assay for human Nuclear Respiratory Factor 1 (NRF1) Orphan Gene (AID 2282987); conditions: HepG2 NRF1 cis-element reporter, Attagene multiplex; actives raise or lower the signal
Chain of Nuclear respiratory factor 1 (Homo sapiens) (Q16656 whole entry, looked up, the tested form may be a part): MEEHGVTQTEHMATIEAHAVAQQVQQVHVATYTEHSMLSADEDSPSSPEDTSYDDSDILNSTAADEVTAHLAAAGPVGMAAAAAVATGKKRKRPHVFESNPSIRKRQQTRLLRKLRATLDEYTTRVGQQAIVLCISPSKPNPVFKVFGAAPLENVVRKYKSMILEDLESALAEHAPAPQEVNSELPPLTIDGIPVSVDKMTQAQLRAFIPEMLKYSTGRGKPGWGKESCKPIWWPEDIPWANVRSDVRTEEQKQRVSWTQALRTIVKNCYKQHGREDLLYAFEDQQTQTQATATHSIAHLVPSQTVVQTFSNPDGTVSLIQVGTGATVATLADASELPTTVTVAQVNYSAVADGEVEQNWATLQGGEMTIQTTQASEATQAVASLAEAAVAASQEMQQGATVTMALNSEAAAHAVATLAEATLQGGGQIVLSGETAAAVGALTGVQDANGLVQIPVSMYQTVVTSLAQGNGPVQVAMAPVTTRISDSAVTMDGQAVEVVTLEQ
Method in brief: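 Cells (HepG2, transient MRTU transfection) are exposed to compound for 24 h, then RNA isolated and reporter mRNA amplified and fluorescently labelled. Fragments are separated by capillary electrophoresis; signal change is fitted bidirectionally relative to DMSO.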

[7] = ATG_NFI_CIS: Attagene CIS-FACTORIAL HepG2 Assay for human Nuclear Factor I (NFI) (AID 2282989); conditions: HepG2 cis-regulatory reporter, NFI response element transcription; actives raise or lower the signal
Method in brief: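 Read-out: reporter mRNA via RT-PCR plus capillary electrophoresis with fluorescence detection. Transiently transfected HepG2 (endogenous TF activity on cis promoters), 24 h compound exposure; gain or loss of signal fitted against DMSO.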

[8] = ATG_NF_kB_CIS: Attagene CIS-FACTORIAL HepG2 Assay for human Nuclear Factor Kappa B (NF-kB) (AID 2282991); conditions: HepG2 Attagene cis-factorial NF-kB reporter mRNA; actives raise or lower the signal
Method in brief: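 Measures mRNA induction of an NF-kB-responsive cis-element reporter in HepG2 cells transfected with multiple reporter units, sampled 24 h post-dosing; quantified by fluorescence after RT-PCR and capillary electrophoresis, fitted for activation or inhibition against DMSO.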

[9] = target: Nuclear receptor subfamily 4 group A member 2 (Homo sapiens) (UniProt P43354); assay: ATG_NURR1_TRANS: Attagene TRANS-FACTORIAL HepG2 Assay for human Nuclear Receptor Related Protein 1 (NURR1) (AID 2282985; active = hit-call score of the fitted dose curve at least 0.9, where 1 is the maximum); conditions: HepG2 Attagene TRANS reporter, mRNA readout
Chain of Nuclear receptor subfamily 4 group A member 2 (Homo sapiens) (P43354 whole entry, looked up): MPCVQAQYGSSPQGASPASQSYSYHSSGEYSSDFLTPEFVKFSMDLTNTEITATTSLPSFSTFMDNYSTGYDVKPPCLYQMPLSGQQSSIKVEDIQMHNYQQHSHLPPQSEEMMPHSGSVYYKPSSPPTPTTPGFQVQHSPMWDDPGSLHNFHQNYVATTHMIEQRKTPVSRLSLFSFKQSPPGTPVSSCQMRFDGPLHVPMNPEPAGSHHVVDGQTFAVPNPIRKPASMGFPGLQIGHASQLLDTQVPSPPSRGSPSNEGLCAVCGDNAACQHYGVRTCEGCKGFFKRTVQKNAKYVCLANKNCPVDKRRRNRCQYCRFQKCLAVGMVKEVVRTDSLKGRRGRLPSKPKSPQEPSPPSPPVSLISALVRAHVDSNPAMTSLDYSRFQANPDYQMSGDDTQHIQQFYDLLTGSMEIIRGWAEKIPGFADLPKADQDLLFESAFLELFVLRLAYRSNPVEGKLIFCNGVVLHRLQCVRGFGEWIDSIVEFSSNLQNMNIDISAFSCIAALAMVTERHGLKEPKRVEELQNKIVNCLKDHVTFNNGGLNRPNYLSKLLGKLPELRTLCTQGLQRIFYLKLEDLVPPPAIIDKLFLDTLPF
Method in brief: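 Endpoint: reporter mRNA increase relative to DMSO. HepG2 cells transfected with reporter units, treated 24 h; RNA processed by RT-PCR, labelling, HpaI digestion and capillary electrophoresis.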

[10] = target: Myc proto-oncogene protein (Homo sapiens) (UniProt P01106); assay: ATG_Myc_CIS: Attagene CIS-FACTORIAL HepG2 Assay for human Myelocytomatosis (Myc) Proto-Oncogene Transcription Factor (AID 2282990); conditions: HepG2, Attagene cis-reporter transcription factor activity; actives raise or lower the signal
Chain of Myc proto-oncogene protein (Homo sapiens) (P01106 whole entry, looked up, the tested form may be a part): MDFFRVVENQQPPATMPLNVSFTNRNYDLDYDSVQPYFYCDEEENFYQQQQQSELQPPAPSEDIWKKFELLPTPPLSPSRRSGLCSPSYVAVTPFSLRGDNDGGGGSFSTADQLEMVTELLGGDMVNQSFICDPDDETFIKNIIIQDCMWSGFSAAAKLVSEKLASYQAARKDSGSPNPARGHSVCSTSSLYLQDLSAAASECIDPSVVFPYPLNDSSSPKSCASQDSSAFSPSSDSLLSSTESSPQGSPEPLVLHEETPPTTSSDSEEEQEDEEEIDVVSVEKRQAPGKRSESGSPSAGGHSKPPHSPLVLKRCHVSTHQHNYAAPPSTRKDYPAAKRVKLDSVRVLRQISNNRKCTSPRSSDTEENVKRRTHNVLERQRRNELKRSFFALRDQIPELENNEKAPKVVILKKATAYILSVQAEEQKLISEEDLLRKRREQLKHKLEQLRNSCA
Method in brief: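 Fluorescence intensity of reporter-specific cDNA fragments, separated by capillary electrophoresis, gives the signal. Transfected HepG2 cells carrying cis-promoter reporter constructs are incubated with compound for 24 h; DMSO serves as baseline.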

Measured: AC50

BrCCCCBr
not listed: [9] | [10]
inactive: all other assays above

Nc1ccc(N)cc1
not listed: [9]
inactive: all other assays above

COP(=S)(OC)Oc1cc(Cl)c(I)cc1Cl
active: [5] 49.5 µM | [6] 55.6 µM | [7] 29.1 µM | [8] 55.6 µM
inactive: all other assays above

O=C(Cc1ccccc1)OCCc1ccccc1
inactive: all assays above

COC(F)(C(F)(F)C(F)(F)F)C(F)(C(F)(F)F)C(F)(F)F (stereo not given)
not listed: [5] | [10]
inactive: all other assays above

N#Cc1ccncc1
inactive: all assays above

O=CCCl
active: [6] 25.5 µM | [10] 24.5 µM | [8] 32.7 µM
inactive: all other assays above

CN(N=O)C(N)=O
inactive: all assays above

CNC(=O)CSP(=O)(OC)OC
inactive: all assays above

Oc1ccc(Cc2ccc(O)cc2)cc1
not listed: [9]
inactive: all other assays above

CCCCN(CCCC)C(=S)[S-].CCCCN(CCCC)C(=S)[S-].[Ni+2]
not listed: [8] | [9]
inactive: all other assays above

Brc1ccc(Oc2c(Br)cc(Br)cc2Br)c(Br)c1
inactive: all assays above

COC(=O)c1cc(Oc2ccc(Cl)cc2Cl)ccc1[N+](=O)[O-]
active: [9] 32.3 µM
inactive: all other assays above

C=CC(=O)NC(C)(C)CC(C)=O
not listed: [8] | [9]
inactive: all other assays above

O=NN1CCCCCC1
inactive: all assays above

O=C(NC(=O)c1c(F)cccc1F)Nc1cc(Cl)c(OC(F)(F)C(F)C(F)(F)F)cc1Cl (stereo not given)
active: [1] 49.9 µM
not listed: [5] | [9]
inactive: all other assays above

C=CCOC(N)=O
inactive: all assays above

Nc1c(Oc2ccccc2)cc(O)c2c1C(=O)c1ccccc1C2=O
inactive: all assays above

O=C(CCl)Nc1ccccc1
active: [5] 100 µM | [6] 35.2 µM | [7] 26.9 µM
not listed: [8]
inactive: all other assays above

CCOCn1c(-c2ccc(Cl)cc2)c(C#N)c(Br)c1C(F)(F)F
active: [5] 78.8 µM | [7] 48.7 µM | [10] 150 µM
not listed: [8]
inactive: all other assays above

CCN(CC)C(=O)C(Cl)=C(C)OP(=O)(OC)OC
not listed: [5]
inactive: all other assays above

Nc1cccnc1
inactive: all assays above

Cl[C@H]1OCCO[C@@H]1Cl
not listed: [9]
inactive: all other assays above

CC1CC(=O)O1 (stereo not given)
not listed: [8] | [10]
inactive: all other assays above
